Source: PubChem BioAssay
Hits are enriched below; roughly 3.6% of the tested compounds scored in any of these assays.
HSF-1 act = increases HSF-1 driven luciferase reporter signal. NIH3T3-HGL HSF-1 luciferase reporter, MG132, 8 h; 100% = twice DMSO control signal. activation, % at 9 µM. 300,000 compounds, 1.7% hits;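 active means mean replicate activation of at least 50% with a set share of replicates each reaching 50%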
EBV LMP1 NFkB = inhibitors of Epstein-Barr LMP1-induced NF-kappaB reporter | LMP1-induced NF-kappaB luciferase reporter cells, luminescence | 350,000 compounds, 0.69% hits | inhibition, % at 12.5 µM; in the data active means inhibition above about 41%
TWEAK Fn14 block = TWEAK-Fn14 signaling inhibition. 360,000 compounds, 2% hits. inhibition, % at 10 µM. TWEAK-stimulated Fn14 reporter cells, luciferase luminescence, 8 h; in the data active means inhibition above about 50%
TROY NFkB inh = inhibitors of TROY-dependent NF-kB signaling; AID 1347056; inhibition, % at 10 µM; 360,000 compounds, 0.98% hits; Q293 LMP1-TROYcd NF-kB luciferase reporter, 4 h;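 active means compounds whose plate-normalised and pattern-corrected inhibition of the luciferase reporter signal at the single screening dose is 50% or more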
LGR2 antag = blocks bursicon-induced cAMP signaling via Drosophila LGR2; HEK293 LGR2, CRE-luciferase, bursicon-stimulated, 4 h; 380,000 compounds, 0.35% hits; inhibition, % at 9.99 µM;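 active means drop in luminescence signal, shown as inhibition above about 50% in the replicate tests, limit read from the data, passing the limit was not always enough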;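 further: agonist challenge used bursicon conditioned medium at about half maximal strength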
HSF1 inh = HSF1 inhibition. 300,000 compounds, 0.77% hits. NIH3T3-HGL HSE-luciferase, MG132-induced, luminescence 8 h; hits give low values. activity change, negative = inhibition, % at 7.5 µM (by protocol). AID 2098;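 active means more than half of replicate wells show activity change below -50%, luminescence cut by over half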;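 further: luciferase reports HSF-1 transcriptional activity via heat shock element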
Each line names hits and unclear results; the compound was inactive in the other large screens.

O=C(O)CCc1ccc(-c2ccc(F)cc2)n1NC(=O)c1ccco1	none (no result: LGR2 antag)
N#Cc1sc2nccc(Nc3ccccc3)c2c1N	TWEAK Fn14 block 80 (no result: EBV LMP1 NFkB, LGR2 antag)
Cn1nc(C(=O)Nc2cccc(S(N)(=O)=O)c2)c2ccccc2c1=O	none
CCCNC(=O)[C@H]1[C@H](CO)[C@H]2Cn3c(ccc(-c4ccccc4F)c3=O)[C@H]2N1C	none (no result: HSF-1 act, EBV LMP1 NFkB, TWEAK Fn14 block, TROY NFkB inh, HSF1 inh)
COCC(=O)N(C)C[C@@H]1Oc2cc(C#C[C@@H](C)O)ccc2S(=O)(=O)N([C@@H](C)CO)C[C@H]1C	none (no result: HSF-1 act, EBV LMP1 NFkB, TWEAK Fn14 block, TROY NFkB inh, HSF1 inh)
COc1cc(NC(=O)c2c(OC)cccc2OC)ccc1NC(=O)c1cc2ccccc2o1	HSF-1 act 52
Cc1ccc(-c2csc3ncnc(Sc4nnc(CN5CCCCCC5=O)o4)c23)cc1	EBV LMP1 NFkB 42.4, TWEAK Fn14 block 84.8 (no result: LGR2 antag)
CO[C@H]1CN(C)C(=O)c2ccc(NC(=O)NC(C)C)cc2OC[C@H](C)N(C(=O)C2CCC2)C[C@@H]1C	none (no result: HSF-1 act, EBV LMP1 NFkB, TWEAK Fn14 block, TROY NFkB inh, HSF1 inh)
C=CCN1C(=O)C(Cc2ccc(OCC)cc2)S/C1=N\N=C\c1cccs1 (stereo unspecified)	HSF-1 act 56
COCCn1c(N)c(N(Cc2ccccc2)C(=O)c2ccc(C#N)cc2)c(=O)[nH]c1=O	HSF-1 act 55
O=C1C2C3c4ccccc4C(c4ccccc43)C2c2nc3ccccc3n21 (stereo unspecified)	TWEAK Fn14 block 51.5 (no result: TROY NFkB inh)
CCCCCc1ccc(OCCCC[n+]2ccccc2)c(CCCCC)c1	EBV LMP1 NFkB 55, TWEAK Fn14 block 50 (no result: LGR2 antag)
O=C(C[C@H]1CC[C@@H]2[C@H](COC[C@@H](O)CN2Cc2cc(F)ccc2F)O1)NCc1ccc(Cl)cc1	none (no result: HSF-1 act, EBV LMP1 NFkB, TWEAK Fn14 block, TROY NFkB inh, HSF1 inh)
COc1ccc(N=C2NC(=O)S/C2=C\c2ccc(N(C)C)cc2)cc1	none (no result: LGR2 antag)
CC(=O)N1CC=CC1(CC(C)C)C(=O)NCCN1CCOCC1 (stereo unspecified)	TWEAK Fn14 block 83.2
CC(C)c1cc(C(=O)N2CCN(C(c3ccccc3)c3ccccc3)CC2)no1	TROY NFkB inh 60
Cc1ccc2nc(NC(=O)Cc3cccs3)sc2c1	none
CC1(C)CC(=O)C/C(=N/Nc2nc3ccccc3s2)C1	TWEAK Fn14 block 69, TROY NFkB inh 63
Cc1ccc(S(=O)(=O)NC(Cc2ccccc2)C(=O)NN)cc1 (stereo unspecified)	none
COc1ccc(C(=O)c2ccc(Cl)cc2)cc1	none (no result: LGR2 antag)
Cn1cc([N+](=O)[O-])c(C(=O)Nc2ccc(C3CCCCC3)cc2)n1	HSF-1 act 75
CC(C)Nc1nnc(Sc2ccc(Cl)cc2[N+](=O)[O-])s1	HSF1 inh -50
COc1cccc(/C=N/Nc2nnc(C)n2N)c1OCc1ccccc1Cl	none
CCc1ccc(-c2cc(C)no2)cc1S(=O)(=O)N1CC(=O)Nc2ccccc21	none
CO[C@@H]1CN(C)C(=O)c2cc(NC(=O)c3cnccn3)ccc2OC[C@H](C)N(C(=O)C2CC2)C[C@@H]1C	none (no result: HSF-1 act, EBV LMP1 NFkB, TWEAK Fn14 block, TROY NFkB inh, HSF1 inh)
c1ccc(-c2nnsc2-c2ccccc2)cc1	none
O=[N+]([O-])c1ccc(S(=O)(=O)c2ccccc2)nc1	EBV LMP1 NFkB 53, TWEAK Fn14 block 54, TROY NFkB inh 58, LGR2 antag 52, HSF1 inh -96
C[C@@H]1CN([C@@H](C)CO)C(=O)c2cc(NC(=O)Cn3cnnn3)ccc2O[C@@H]1CN(C)S(=O)(=O)c1ccc(Cl)cc1	none (no result: HSF-1 act, EBV LMP1 NFkB, TWEAK Fn14 block, TROY NFkB inh, HSF1 inh)
COc1ccc(N=CC2=C(O)c3ccccc3C2=O)cc1	TWEAK Fn14 block 97.5, TROY NFkB inh 73.8 (no result: LGR2 antag)
N#CC(C#N)=C1C=CC=CN1/C(=C\c1ccco1)C(=O)c1ccccc1	TWEAK Fn14 block 76, TROY NFkB inh 69, LGR2 antag 100 (no result: HSF-1 act, HSF1 inh)
CCCN1C[C@@H](C)[C@H](OC)CN(C)C(=O)c2cc(NC(=O)Nc3c(C)noc3C)ccc2OC[C@@H]1C	none (no result: HSF-1 act, EBV LMP1 NFkB, TWEAK Fn14 block, TROY NFkB inh, HSF1 inh)
C[C@@H]1CN([C@H](C)CO)C(=O)Cc2cc(NC(=O)C3CC3)ccc2O[C@H]1CN(C)S(C)(=O)=O	none (no result: HSF-1 act, EBV LMP1 NFkB, TWEAK Fn14 block, TROY NFkB inh, HSF1 inh)
